Screening results as filed in PubChem.
Pin1 inh: inhibitors of human Pin1. Q13526. Pin1 FP peptide displacement, HiFluor488, 10 min. Potency, µM (doses to about 115 µM), without a hit: top-dose activity, negative = inhibition, actives largely listed as inhibitors. 390,000 compounds, 0.009% hits. AID 504891; active = well fitted inhibition curve with a large enough effect in the polarisation, with a control signal flat, not every such curve was filed as active; inconclusive = small, poorly fitted or top-dose-only effect, or effect the other way, or a change in a side signal; inactive = no such curve, though single readings can be large or run the other way; the % refers to the polarisation; also: potency is read from the fitted curve at half-maximal effect
Tb PFK inh: blocks T. brucei phosphofructokinase. AID 485367. T. brucei PFK, ADP-Glo luminescence. O15648. Potency, µM (series often up to 57.5 µM), for inactives: at the highest dose activity, negative = inhibition, most hits filed as inhibitors. 330,000 compounds, 0.17% hits;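 also: potency is read from the fitted curve at half-maximal effect; 0% = uninhibited 1x PFK enzyme wells and -100% = no-enzyme wells; nearly all actives have a fitted effect of over 60% in size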
Target sequence (O15648 whole entry, looked up): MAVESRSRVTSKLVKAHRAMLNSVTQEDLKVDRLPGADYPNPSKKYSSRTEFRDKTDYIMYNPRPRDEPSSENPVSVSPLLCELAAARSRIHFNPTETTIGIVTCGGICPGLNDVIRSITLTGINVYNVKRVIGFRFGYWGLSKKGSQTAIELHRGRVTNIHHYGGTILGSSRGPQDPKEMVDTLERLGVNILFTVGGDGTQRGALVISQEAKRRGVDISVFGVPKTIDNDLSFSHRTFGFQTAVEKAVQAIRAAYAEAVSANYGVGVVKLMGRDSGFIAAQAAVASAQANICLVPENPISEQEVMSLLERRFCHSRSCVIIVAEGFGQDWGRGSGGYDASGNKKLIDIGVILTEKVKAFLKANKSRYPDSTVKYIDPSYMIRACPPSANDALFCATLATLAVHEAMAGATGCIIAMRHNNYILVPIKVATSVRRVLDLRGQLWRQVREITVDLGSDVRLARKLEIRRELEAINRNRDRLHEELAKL
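1.25 nM PFK with 0.5 mM F6P and 0.1 mM ATP in 0.1 M TEA pH 8.0, 5 mM MgCl2, incubated 45 min at room temperature; ADP measured by ADP-Glo luminescence; compounds titrated up to 57 uM.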
PI5P4K alpha inh: blocks human PI5P4K alpha kinase activity; PI5P4Kalpha enzyme, ADP-Glo luminescence, 60 min; stronger effect = lower value; max response, %; 330,000 compounds, 1.2% hits; AID 652105; active = max response of -50% or lower; inconclusive = between -30% and -50%; inactive = -30% or higher; also: value at the top dose of about 77 µM
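Single end-point luminescence (ADP-Glo) quantified ADP from PI5P4Kalpha turnover; ATP 5 microM final, 1 h at RT, 0.1% CHAPS and 0.28 mM EGTA in HEPES pH 7.4.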
PI4K2A inh: inhibitors of human PI4K2A; purified PI4K2A, ADP-Glo luminescence, 1 h; stronger effect = lower value; Q9BTU6; activity change, negative = inhibition, % at 76.9 µM; 420,000 compounds, 0.13% hits; in the data active = activity change below about -50%; inconclusive = mostly about -30% to -49%;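 also: -100% = wells without enzyme as full effect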
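In this quantitative HTS, ADP production by PI4K2A was quantified luminescently after 1 h at ambient temperature; 100 microM adenosine served as plate-quality control.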
Tb PGK inh: inhibitors of T. brucei phosphoglycerate kinase | PGK/GAPDH coupled, Kinase-Glo luminescence, 60 min | Potency, µM (doses to about 57.5 µM), for the others: at the top dose activity change, negative = inhibition, most hits filed as inhibitors | 380,000 compounds, 0.043% hits; also: potency is read from the fitted curve at half-maximal effect; nearly all actives have a fitted effect of over 60% in size
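Recombinant glycosomal PGK reaction used 1,3-bisphosphoglycerate generated in-well by GAPDH (100nM final) in 100mM TEA pH 7.6, 5mM MgCl2, 0.01% Tween-20. After 60 minutes at room temperature, ATP was read by Kinase-Glo Plus luminescence end-point.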
The depositor's hits bear a star; i = inactive; ? = inconclusive; / = no result shown. The full list was thinned out, with hits kept by preference. Unless noted, calls follow the shape of the dose curve; as a rule, active = well fitted curve in the direction sought with a large enough effect; inconclusive = small, poorly fitted or top-dose-only effect, or another doubt; inactive = no such curve, though single readings can be large; an effect the other way counts as inactive or inconclusive. Unless noted, % is scaled to controls: 0 for no effect and ±100 for the full control effect.

SMILES	Pin1 inh	Tb PFK inh	PI5P4K alpha inh	PI4K2A inh	Tb PGK inh
Cc1ccc(N2C(=O)NC(=O)/C(=C\C=C\c3ccco3)C2=O)cc1C	?	?	?	?	-6.2%
Cc1cc(C=C2C(=O)NC(=O)NC2=O)c(C)n1-c1cccnc1	4.1%	-8.5%	-57.9*	-6.7	-0.2%
O=C(NC(O)C(Cl)(Cl)Cl)NC(O)C(Cl)(Cl)Cl (stereo unspecified)	/	/	/	0.9	/
CCCCN1C(=O)/C(=C/c2ccc(N3CCCCCC3)cc2)C(=O)NC1=S	/	-4.4%	/	/	/
CCOc1ccc(N2C(=O)/C(=C/c3ccc(C)o3)C(=O)NC2=S)cc1	?	3.0%	-75.8*	-18.4	?
O=C(Cc1ccc(Cl)c(Cl)c1)NCC1(N2CCOCC2)CCCCC1	?	-21.0%	2.8	-2.5	3.5%
CCN(CC)C(=O)N[C@@H]1C=C2c3cccc4[nH]cc(c34)C[C@@H]2N(C)C1	/	/	/	-4.1	/
Cc1cc(C)cc(NC(=O)CN2C(=O)CN=C(c3ccccc3)c3cc(Cl)ccc32)c1	11.6%	/	/	-1.8	-5.4%
Cc1ccc2c(Cl)cc(Cl)c(O)c2n1	?	/	0.1	-5.9	-4.9%
Cc1ccc2nc(NC(=O)c3cccn(Cc4ccc(Cl)cc4)c3=O)sc2c1	-4.6%	/	/	-2.5	-3.4%
O=C1NC(=O)C(=Cc2ccco2)C(=O)N1	?	/	-83.7*	-25.1	11.2µM*
Cc1cccc(N2C(=O)/C(=C/c3ccc(CN(CCC#N)S(C)(=O)=O)o3)C(=O)NC2=S)c1	?	0.8%	-56.2*	-16.6	-20.6%
Cc1ccc(/C=C2\C(=O)NC(=S)N(c3cccc(F)c3)C2=O)o1	?	0.9%	-77.2*	-4.8	-18.4%
COc1ccc(OC)c(N2C(=O)/C(=C/c3ccco3)C(=O)NC2=S)c1	?	?	-86.4*	?	3.55µM*
COc1cc(C=C2C(=O)NC(=O)NC2=O)ccc1OS(=O)(=O)c1ccccc1[N+](=O)[O-]	-3.6%	0.5%	-67.2*	-19.6	5.6%
CCN1C(=O)/C(=C/c2ccc3c(c2)CCN3CCCCl)C(=O)NC1=S	16.7%	-9.4%	-72.9*	-23.1	-11.5%
COc1ccc(OC)c(N2C(=O)NC(=O)/C(=C/c3ccc([N+](=O)[O-])s3)C2=O)c1	/	-2.8%	?	-16.0	-29.9%
Cc1nn(C(C)(C)C)c(C)c1/C=N/OC(=O)Nc1ccc(Cl)c(Cl)c1	4.7%	16.9µM*	3.0	-2.6	i
Cc1ccccc1N1C(=O)NC(=O)/C(=C\c2cnn(-c3ccccc3)c2)C1=O	-4.1%	15.4%	-71.8*	-23.8	-24.1%
CN1C(=O)/C(=C\c2ccc(N3CCCCCC3)cc2)C(=O)NC1=S	32.8%	-5.5%	-55.9*	-2.9	-5.5%
Cc1nn(Cc2ccccc2)c(C)c1C=C1C(=O)NC(=S)NC1=O	-2.0%	-3.9%	-57.3*	-2.5	i
CCOc1cc(C=C2C(=O)NC(=O)NC2=O)ccc1OS(=O)(=O)c1ccccc1	-0.3%	4.3%	-62.8*	?	5.5%
Cc1cc(N2CCCCC2)ccc1C=C1C(=O)N(C)C(=S)N(C)C1=O	19.2%	-0.2%	-60.0*	-4.3	-0.8%
CCC(C)N1C(=O)/C(=C\c2cnc(N(C)C)nc2)C(=O)NC1=S (stereo unspecified)	22.5%	11.2%	-57.4*	-14.6	-5.2%
COc1ccc(C)cc1NC(=O)N(Cc1ccc2c(c1)OCO2)C1CCN(Cc2ccccc2)CC1	?	/	/	-2.8	8.5%
SMILES	Pin1 inh	Tb PFK inh	PI5P4K alpha inh	PI4K2A inh	Tb PGK inh
O=[N+]([O-])c1cc(Cl)c(Cl)cc1Cl	-6.0%	3.6%	12.1	4.3	-9.3%
C/C(=N\NC(=O)c1ccccc1)c1c(O)n(C2CCCCC2)c(=O)[nH]c1=O	2.0%	-0.1%	-51.0*	-3.0	i
COc1ccc(OC)c(CC(C)N)c1 (stereo unspecified)	/	/	/	i	/
Cc1ccc(C(C)C)c(OCC(=O)N2CCN(CCc3ccncc3)CC2)c1	0.6%	/	/	-0.2	-4.3%
O=C1NC(=S)N(c2ccc(F)cc2)C(=O)/C1=C\c1ccoc1	?	-17.1%	-86.8*	?	10µM*
NNC(=O)c1ccc(Cl)cc1	0.1%	-3.8%	-3.9	2.3	-9.6%
CCC(C)N1C(=O)/C(=C\c2ccc(N3CCCCCC3)cc2)C(=O)NC1=S (stereo unspecified)	?	0.7%	-58.4*	-9.8	-9.5%
